Targets with a hit are over-represented here; the source holds about 7,900 in all. About 0.6% of all pairs of compound and target were hits. A number with no mark means an inactive call.
Key:
Test in all cases: log2 fold change, soluble protein after heating vs DMSO (PISA); higher = thermal stabilisation; K562 cells, 10 uM, 30 min; active = over 0.2 and 3.5 SD of the protein, either way, in both replicates (recomputed)
saracatinib = compound: CN1CCN(CCOc2cc(OC3CCOCC3)c3c(Nc4c(Cl)ccc5c4OCO5)ncnc3c2)CC1 [saracatinib]
Procedure, shortened: (§1)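 K562 cells at 2×10^6 cells/mL were exposed to 10 μM compound for 30 min, then aliquots were heated for 3 min across 48°C-58°C, pooled, and extracted in PBS containing 0.5% NP-40 at 4°C. The supernatant after 21,000xg for 90 min was taken as soluble protein and measured by TMTpro 16plex LC-MS/MS with channel sums equalised. Thermal stability is reported relative to control samples, with values from duplicates. Fold changes are given on a log2 scale.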

sotrastaurin = compound: CN1CCN(c2nc(C3=C(c4c[nH]c5ccccc45)C(=O)NC3=O)c3ccccc3n2)CC1 [sotrastaurin]
Procedure, shortened: as §1

alvocidib = compound: CN1CC[C@H](c2c(O)cc(O)c3c(=O)cc(-c4ccccc4Cl)oc23)[C@H](O)C1 [alvocidib]
Procedure, shortened: as §1

Tubastatin A = compound: CN1CCc2c(c3ccccc3n2Cc2ccc(C(=O)NO)cc2)C1 [Tubastatin A]
Procedure, shortened: as §1

[1] = compound: CNC(=O)C1=CC=CC=C1NC2=NC(=NC=C2Cl)NC3=C(C=C(C=C3)N4CCOCC4)OC
Procedure, shortened: as §1

defactinib = compound: CNC(=O)c1ccc(Nc2ncc(C(F)(F)F)c(NCc3nccnc3N(C)S(C)(=O)=O)n2)cc1 [defactinib]
Procedure, shortened: as §1

rucaparib = compound: CNCc1ccc(-c2[nH]c3cc(F)cc4c3c2CCNC4=O)cc1 [rucaparib]
Procedure, shortened: as §1

[2] = compound: CNc1nc(-c2ccc3c(N)n[nH]c3c2)cc(N2C[C@@H](C(=O)NC3CCCCC3)CC[C@H]2C)n1
Procedure, shortened: as §1

encorafenib = compound: COC(=O)N[C@@H](C)CNc1nccc(-c2cn(C(C)C)nc2-c2cc(Cl)cc(NS(C)(=O)=O)c2F)n1 [encorafenib]
Procedure, shortened: as §1

[3] = compound: COC(=O)[C@H](CCSC)NC(=O)C1=C(C=C(C=C1)NC[C@H](CS)N)C2=CC=CC=C2
Procedure, shortened: as §1

[4] = compound: COC1=CC=C(C=C1)CN2C=CC3=C2C=C(C=C3)C(=O)NO
Procedure, shortened: as §1

filanesib = compound: CON(C)C(=O)N1N=C(c2cc(F)ccc2F)S[C@@]1(CCCN)c1ccccc1 [filanesib]
Procedure, shortened: as §1

zotarolimus = compound: CO[C@H]1C[C@@H]2CC[C@@H](C)[C@@](O)(O2)C(=O)C(=O)N2CCCC[C@H]2C(=O)O[C@H]([C@H](C)C[C@@H]2CC[C@H](n3cnnn3)[C@H](OC)C2)CC(=O)[C@H](C)/C=C(\C)[C@@H](O)[C@@H](OC)C(=O)[C@H](C)C[C@H](C)/C=C/C=C/C=C/1C [zotarolimus]
Procedure, shortened: as §1

idasanutlin = compound: COc1cc(C(=O)O)ccc1NC(=O)[C@@H]1N[C@@H](CC(C)(C)C)[C@](C#N)(c2ccc(Cl)cc2F)[C@H]1c1cccc(Cl)c1F [idasanutlin]
Procedure, shortened: as §1

alisertib = compound: COc1cc(Nc2ncc3c(n2)-c2ccc(Cl)cc2C(c2c(F)cccc2OC)=NC3)ccc1C(=O)O [alisertib]
Procedure, shortened: as §1

[5] = compound: COc1cc2nc(-c3cc(F)ccc3O)nc(N[C@@H]3CNC[C@H]3C(C)(C)O)c2cc1OC
Procedure, shortened: as §1

gefitinib = compound: COc1cc2ncnc(Nc3ccc(F)c(Cl)c3)c2cc1OCCCN1CCOCC1 [gefitinib]
Procedure, shortened: as §1

[6] = compound: COc1cccc2cc(-c3nc([C@H]4CC[C@H](C(=O)O)CC4)n4ncnc(N)c34)[nH]c12
Procedure, shortened: as §1

lapatinib = compound: CS(=O)(=O)CCNCc1ccc(-c2ccc3ncnc(Nc4ccc(OCc5cccc(F)c5)c(Cl)c4)c3c2)o1 [lapatinib]
Procedure, shortened: as §1

pictilisib = compound: CS(=O)(=O)N1CCN(Cc2cc3nc(-c4cccc5[nH]ncc45)nc(N4CCOCC4)c3s2)CC1 [pictilisib]
Procedure, shortened: as §1

Sequence of UniProt Q6P1R3 (Q6P1R3 whole entry, looked up): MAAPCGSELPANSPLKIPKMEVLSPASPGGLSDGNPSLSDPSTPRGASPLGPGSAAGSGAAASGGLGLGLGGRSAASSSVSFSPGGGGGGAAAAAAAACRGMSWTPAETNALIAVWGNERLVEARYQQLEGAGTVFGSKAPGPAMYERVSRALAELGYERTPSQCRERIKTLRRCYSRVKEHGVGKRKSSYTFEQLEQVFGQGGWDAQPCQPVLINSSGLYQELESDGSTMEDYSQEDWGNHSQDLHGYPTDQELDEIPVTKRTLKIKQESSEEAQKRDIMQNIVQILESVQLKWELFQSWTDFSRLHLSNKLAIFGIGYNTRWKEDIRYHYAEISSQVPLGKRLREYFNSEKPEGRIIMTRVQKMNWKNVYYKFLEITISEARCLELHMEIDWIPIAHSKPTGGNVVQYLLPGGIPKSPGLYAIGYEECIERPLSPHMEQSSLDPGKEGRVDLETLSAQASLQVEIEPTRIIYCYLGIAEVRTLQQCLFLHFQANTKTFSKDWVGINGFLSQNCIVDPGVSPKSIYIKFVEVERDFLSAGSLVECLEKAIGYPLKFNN
Sequence of UniProt P48645 (P48645 whole entry, looked up): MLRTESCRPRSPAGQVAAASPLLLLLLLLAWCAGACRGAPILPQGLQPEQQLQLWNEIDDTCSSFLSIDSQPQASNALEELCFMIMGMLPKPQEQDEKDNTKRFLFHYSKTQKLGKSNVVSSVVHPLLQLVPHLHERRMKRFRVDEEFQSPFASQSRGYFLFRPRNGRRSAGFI
Sequence of UniProt Q9Y6X9 (Q9Y6X9 whole entry, looked up): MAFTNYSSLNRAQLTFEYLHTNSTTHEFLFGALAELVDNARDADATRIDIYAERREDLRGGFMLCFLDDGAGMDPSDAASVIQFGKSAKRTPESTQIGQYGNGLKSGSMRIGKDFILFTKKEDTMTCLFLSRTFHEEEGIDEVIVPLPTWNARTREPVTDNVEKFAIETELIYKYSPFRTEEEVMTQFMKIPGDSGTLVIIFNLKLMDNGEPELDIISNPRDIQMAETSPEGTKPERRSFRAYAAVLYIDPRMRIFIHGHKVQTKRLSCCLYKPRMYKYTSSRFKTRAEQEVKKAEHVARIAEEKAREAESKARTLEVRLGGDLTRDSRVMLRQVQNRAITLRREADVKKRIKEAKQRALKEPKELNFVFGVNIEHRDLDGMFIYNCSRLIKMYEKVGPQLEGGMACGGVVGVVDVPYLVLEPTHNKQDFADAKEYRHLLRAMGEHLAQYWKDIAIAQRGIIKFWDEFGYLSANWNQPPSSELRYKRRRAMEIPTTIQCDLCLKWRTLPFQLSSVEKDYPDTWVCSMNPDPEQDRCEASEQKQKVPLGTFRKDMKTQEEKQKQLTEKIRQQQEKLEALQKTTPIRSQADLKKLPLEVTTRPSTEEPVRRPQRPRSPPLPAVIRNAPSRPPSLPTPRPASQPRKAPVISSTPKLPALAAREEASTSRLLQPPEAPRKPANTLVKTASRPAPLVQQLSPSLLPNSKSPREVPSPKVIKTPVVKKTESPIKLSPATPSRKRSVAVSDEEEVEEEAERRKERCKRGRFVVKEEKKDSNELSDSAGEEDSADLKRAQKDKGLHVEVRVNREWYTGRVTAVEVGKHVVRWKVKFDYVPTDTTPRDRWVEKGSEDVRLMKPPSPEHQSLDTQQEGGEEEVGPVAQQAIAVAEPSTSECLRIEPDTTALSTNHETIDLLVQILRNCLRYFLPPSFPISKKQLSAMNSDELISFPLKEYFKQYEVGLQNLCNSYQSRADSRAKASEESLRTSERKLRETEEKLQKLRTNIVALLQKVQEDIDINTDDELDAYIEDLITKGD
Sequence of UniProt Q15014 (Q15014 whole entry, looked up): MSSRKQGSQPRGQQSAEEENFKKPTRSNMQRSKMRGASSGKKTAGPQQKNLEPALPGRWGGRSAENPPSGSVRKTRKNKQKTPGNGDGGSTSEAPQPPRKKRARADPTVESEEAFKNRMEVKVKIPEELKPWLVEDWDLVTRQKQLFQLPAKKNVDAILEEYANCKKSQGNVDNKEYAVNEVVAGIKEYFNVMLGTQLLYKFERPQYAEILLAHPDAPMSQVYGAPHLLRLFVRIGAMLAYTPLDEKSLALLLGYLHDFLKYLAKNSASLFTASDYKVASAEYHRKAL
Sequence of UniProt P0C024 (P0C024 whole entry, looked up): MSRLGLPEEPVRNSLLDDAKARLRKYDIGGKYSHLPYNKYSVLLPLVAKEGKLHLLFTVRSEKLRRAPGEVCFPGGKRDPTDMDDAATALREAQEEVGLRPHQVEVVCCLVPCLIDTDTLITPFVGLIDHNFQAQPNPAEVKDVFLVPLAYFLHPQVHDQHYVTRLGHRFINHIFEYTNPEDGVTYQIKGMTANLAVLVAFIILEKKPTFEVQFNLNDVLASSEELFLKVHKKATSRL
Sequence of UniProt Q9H6N6 (Q9H6N6 whole entry, looked up): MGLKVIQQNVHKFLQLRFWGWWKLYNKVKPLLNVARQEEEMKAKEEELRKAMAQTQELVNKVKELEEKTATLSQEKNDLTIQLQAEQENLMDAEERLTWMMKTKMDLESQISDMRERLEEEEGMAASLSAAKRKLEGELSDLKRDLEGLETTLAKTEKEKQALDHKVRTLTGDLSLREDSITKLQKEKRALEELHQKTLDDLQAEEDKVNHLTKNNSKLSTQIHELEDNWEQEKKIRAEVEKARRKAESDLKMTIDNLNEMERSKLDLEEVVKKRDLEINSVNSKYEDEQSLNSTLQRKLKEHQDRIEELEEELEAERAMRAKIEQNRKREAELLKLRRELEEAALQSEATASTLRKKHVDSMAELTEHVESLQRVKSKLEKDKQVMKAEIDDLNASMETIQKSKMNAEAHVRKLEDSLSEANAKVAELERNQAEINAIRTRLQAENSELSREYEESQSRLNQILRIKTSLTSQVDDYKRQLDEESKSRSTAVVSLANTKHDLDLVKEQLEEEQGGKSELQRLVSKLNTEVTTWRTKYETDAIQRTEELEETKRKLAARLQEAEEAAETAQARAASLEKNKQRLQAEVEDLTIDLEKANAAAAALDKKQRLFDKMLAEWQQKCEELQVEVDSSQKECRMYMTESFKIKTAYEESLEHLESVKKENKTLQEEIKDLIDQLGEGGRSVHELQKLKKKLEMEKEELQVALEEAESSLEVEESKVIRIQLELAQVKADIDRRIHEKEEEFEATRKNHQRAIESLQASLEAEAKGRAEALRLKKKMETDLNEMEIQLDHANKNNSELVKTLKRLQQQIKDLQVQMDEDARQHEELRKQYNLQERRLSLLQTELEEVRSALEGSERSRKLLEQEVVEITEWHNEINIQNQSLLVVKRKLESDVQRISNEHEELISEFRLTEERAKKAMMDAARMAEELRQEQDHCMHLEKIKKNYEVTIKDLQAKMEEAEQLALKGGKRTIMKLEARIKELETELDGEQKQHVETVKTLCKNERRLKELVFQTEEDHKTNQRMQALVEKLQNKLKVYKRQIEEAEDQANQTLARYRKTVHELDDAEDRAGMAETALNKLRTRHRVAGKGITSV
Sequence of UniProt Q8N5F7 (Q8N5F7 whole entry, looked up): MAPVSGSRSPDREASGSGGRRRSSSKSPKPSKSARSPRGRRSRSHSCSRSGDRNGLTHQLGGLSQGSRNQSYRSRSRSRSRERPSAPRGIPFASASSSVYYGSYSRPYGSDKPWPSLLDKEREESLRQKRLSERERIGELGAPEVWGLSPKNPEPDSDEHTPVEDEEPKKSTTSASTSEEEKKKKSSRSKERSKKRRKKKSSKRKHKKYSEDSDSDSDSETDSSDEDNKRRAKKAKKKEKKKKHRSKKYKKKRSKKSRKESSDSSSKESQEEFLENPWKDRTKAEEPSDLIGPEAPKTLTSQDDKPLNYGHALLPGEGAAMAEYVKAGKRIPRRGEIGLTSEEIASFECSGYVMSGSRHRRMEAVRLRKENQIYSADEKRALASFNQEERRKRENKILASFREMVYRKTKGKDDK
Sequence of UniProt Q86UD1 (Q86UD1 whole entry, looked up): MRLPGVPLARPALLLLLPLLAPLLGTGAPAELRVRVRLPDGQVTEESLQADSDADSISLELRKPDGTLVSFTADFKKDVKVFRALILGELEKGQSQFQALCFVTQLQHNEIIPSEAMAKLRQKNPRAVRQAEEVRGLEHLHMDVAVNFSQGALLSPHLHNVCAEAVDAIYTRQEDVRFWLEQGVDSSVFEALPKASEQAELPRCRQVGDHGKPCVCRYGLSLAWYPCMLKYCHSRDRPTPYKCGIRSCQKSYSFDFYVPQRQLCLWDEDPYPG
Sequence of UniProt P40261 (P40261 whole entry, looked up): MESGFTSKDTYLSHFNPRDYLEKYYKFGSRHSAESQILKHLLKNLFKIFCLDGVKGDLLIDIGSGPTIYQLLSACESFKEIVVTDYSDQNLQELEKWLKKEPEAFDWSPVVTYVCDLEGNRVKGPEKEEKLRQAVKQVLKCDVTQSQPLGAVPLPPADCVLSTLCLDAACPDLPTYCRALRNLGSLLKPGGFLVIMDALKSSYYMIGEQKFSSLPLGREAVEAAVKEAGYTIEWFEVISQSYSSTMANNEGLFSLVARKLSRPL
Sequence of UniProt Q92686 (Q92686 whole entry, looked up): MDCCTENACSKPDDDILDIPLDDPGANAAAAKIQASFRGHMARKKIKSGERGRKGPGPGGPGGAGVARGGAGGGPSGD
Sequence of UniProt Q9H1P3 (Q9H1P3 whole entry, looked up): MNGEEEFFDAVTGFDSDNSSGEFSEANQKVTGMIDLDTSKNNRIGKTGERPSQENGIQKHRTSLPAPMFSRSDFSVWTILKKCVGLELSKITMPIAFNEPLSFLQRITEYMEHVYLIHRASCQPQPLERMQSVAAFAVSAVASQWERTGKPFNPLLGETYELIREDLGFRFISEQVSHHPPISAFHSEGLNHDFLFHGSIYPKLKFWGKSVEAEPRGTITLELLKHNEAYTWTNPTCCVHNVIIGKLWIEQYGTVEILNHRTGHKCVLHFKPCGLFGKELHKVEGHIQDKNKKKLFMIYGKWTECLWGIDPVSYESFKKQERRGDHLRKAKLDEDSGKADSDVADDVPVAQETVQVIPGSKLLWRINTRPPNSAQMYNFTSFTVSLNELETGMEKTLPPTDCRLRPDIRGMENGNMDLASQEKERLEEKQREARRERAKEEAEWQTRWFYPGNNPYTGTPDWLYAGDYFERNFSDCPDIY

Row | Target | log2 fold change (saracatinib) | log2 fold change (sotrastaurin) | log2 fold change (alvocidib) | log2 fold change (Tubastatin A) | log2 fold change [1] | log2 fold change (defactinib) | log2 fold change (rucaparib) | log2 fold change [2] | log2 fold change (encorafenib) | log2 fold change [3] | log2 fold change [4] | log2 fold change (filanesib) | log2 fold change (zotarolimus) | log2 fold change (idasanutlin) | log2 fold change (alisertib) | log2 fold change [5] | log2 fold change (gefitinib) | log2 fold change [6] | log2 fold change (lapatinib) | log2 fold change (pictilisib)
1 | MORF4L2 (UniProt Q15014) | -0.002 | -0.01 | 0.022 | 0.136 | -0.003 | 0.011 | 0.056 | -0.1 | 0.04 | 0.066 | -0.149 | 0.146 | -0.044 | 0.045 | -0.066 | -0.085 | -0.048 | -0.074 | 0.03 | -0.063
2 | NCK1 (UniProt P16333) | -0.198 | -0.521 (active) | -0.005 | 0.126 | -0.071 | -0.125 |  | 0.158 |  | -0.122 | 0.049 | -0.054 | 0.13 | -0.001 | -0.127 | -0.165 | 0.002 | -0.024 | -0.066 | 
3 | MTHFD1 (UniProt P11586) | 0.004 | 0.018 | -0.055 | -0.009 | 0.003 | -0.046 | -0.032 | 0.058 | 0.04 | -0.036 | 0.048 | -0.07 | 0.04 | -0.036 | -0.001 | 0.017 | 0.055 | -0.015 | 0.014 | -0.002
4 | NNMT (UniProt P40261) | -0.041 | 0.01 | -0.087 | -0.081 | 0.016 | 0.004 | -0.078 | 0.021 | -0.021 | 0.038 | -0.057 | -0.163 | -0.001 | -0.076 | -0.06 | 0.216 | 0.041 | 0.017 | -0.019 | 0.06
5 | MSANTD2 (UniProt Q6P1R3) | -0.248 | 0.105 |  | 0.032 |  | -0.113 | -0.32 | 0.03 | -0.067 | -0.01 |  | -0.107 |  |  |  |  |  |  |  | 
6 | OSBPL3 (UniProt Q9H4L5) | -0.284 | -0.414 | 0.234 | 0.219 | 0.312 | 0.127 | 0.518 | 0.122 | 0.006 | -0.11 | -0.052 | 0.582 | 0.14 | 0.277 |  | -0.688 | 0.174 |  | 0.391 | 
7 | MRPS26 (UniProt Q9BYN8) | -0.094 | -0.013 | 0.025 | 0.156 | 0.003 | -0.01 | 0.093 | 0.122 | 0.089 | 0.003 | -0.039 | 0.09 | 0.04 | -0.145 | -0.078 | 0.041 |  | 0.072 | 0.074 | -0.155
8 | NCOA5 (UniProt Q9HCD5) | 0.002 | 0.188 |  |  | -0.081 |  |  | -0.04 |  |  | 0.046 | 0.209 |  |  |  | 0.04 | 0.145 |  | 0.047 | -0.043
9 | MYLK (UniProt Q15746) | 0.177 | -0.036 | -0.091 | 0.036 | 0.716 | -0.034 | -0.083 | -0.079 | 0.337 | -0.216 | -0.293 | 0.041 | 0.01 |  | -0.095 | 0.043 | 0.342 | 0.16 | 0.06 | 0.098
10 | NMU (UniProt P48645) | -0.017 |  | 0.044 | 0.149 | -0.055 | -0.08 | -0.076 | -0.09 | 0.034 | -0.042 | 0.259 |  | -0.018 | 0.057 |  | -0.156 | 0.162 |  | -0.047 | -0.3
11 | MRPS16 (UniProt Q9Y3D3) |  | -0.039 | -0.098 | 0.008 | -0.115 | 0.043 | 0.084 |  | 0.138 | 0 | -0.102 | 0.044 | 0.04 | -0.348 (active) | 0.02 | -0.054 | -0.045 | -0.011 | 0.039 | -0.03
12 | OSBPL2 (UniProt Q9H1P3) |  |  | -0.197 |  |  |  |  |  |  |  |  |  | 0.085 |  | -0.019 | -0.187 |  | -0.042 | 1.57 (active) | 
13 | NELFCD (UniProt Q8IXH7) | -0.114 |  | -0.378 |  | 0.024 | -0.228 |  | -0.002 |  | -0.085 | 0.006 |  | -0.071 | 0 |  | 0.179 | -0.052 |  | -0.006 | -0.061
14 | NKAP (UniProt Q8N5F7) | 0.067 |  | -0.142 | 0.093 | -0.296 | 0.092 | 0.055 | 0.085 | 0.149 | 0.039 | -0.005 |  | 0.112 | 0.115 | 0.037 | -0.051 | -0.029 | -0.13 | 0.09 | -0.013
15 | MORC2 (UniProt Q9Y6X9) |  |  |  |  | 0.124 |  |  |  |  |  | 0.195 |  |  | -0.018 | -0.012 | 0.134 |  | -0.013 | -0.118 | 
16 | NASP isoform 2 (UniProt P49321) |  |  |  |  |  |  |  |  |  |  |  |  |  |  | -0.129 |  |  | -0.58 |  | 
17 | NA, A0A1W2PSA9 | -0.046 |  | 0.168 | -0.17 |  |  |  | -0.107 |  |  |  |  | -0.275 | 0.049 |  |  |  |  |  | -0.179
18 | NUDT7 (UniProt P0C024) |  | 0.035 |  | -0.045 | 0.052 |  |  |  |  |  | 0.023 | -0.092 |  |  |  |  | 0.05 |  |  | 0.115
19 | NDUFA7 (UniProt M0R0N0) |  | 0.201 |  |  | -0.195 | 0.076 |  |  |  | 0.093 |  | -0.042 |  |  |  |  |  |  |  | 
20 | NRGN (UniProt Q92686) |  |  |  |  | 0.01 |  |  |  |  |  | -0.831 |  |  | 0.023 |  | -0.108 | -0.012 |  | 0.107 | 0.404
21 | OAF (UniProt Q86UD1) |  | 0.139 |  |  | 0.043 |  |  |  |  |  |  | -0.017 |  |  | -0.239 |  |  | 0.539 (active) |  | 
22 | MYH16 (UniProt Q9H6N6) |  | -0.224 | 0.138 | -0.069 | -0.075 | 0.013 |  |  |  | -0.171 | 0.886 (active) | -0.263 | -0.118 | -0.066 | 0.163 | -0.052 | -0.03 | -0.031 | 0.204 | -0.448
